Assay outcomes (PubChem BioAssay)
Shown is part of a subset that was picked to be rich in hits.
SF-1 inh – inhibitors of human SF-1, primary screen, cell-based, CHO-K1, Gal4-SF-1 LBD, luciferase luminescence | CHO-K1 Gal4-SF-1 LBD luciferase reporter | inhibition, % at 10 µM | 65,000 tested, 0.55% active;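 active means inhibition above the mean inhibition of all tested compounds plus 3 SD, cut at about 48% in these data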
Target sequence (Q13285 whole entry, looked up, the tested form may be a part): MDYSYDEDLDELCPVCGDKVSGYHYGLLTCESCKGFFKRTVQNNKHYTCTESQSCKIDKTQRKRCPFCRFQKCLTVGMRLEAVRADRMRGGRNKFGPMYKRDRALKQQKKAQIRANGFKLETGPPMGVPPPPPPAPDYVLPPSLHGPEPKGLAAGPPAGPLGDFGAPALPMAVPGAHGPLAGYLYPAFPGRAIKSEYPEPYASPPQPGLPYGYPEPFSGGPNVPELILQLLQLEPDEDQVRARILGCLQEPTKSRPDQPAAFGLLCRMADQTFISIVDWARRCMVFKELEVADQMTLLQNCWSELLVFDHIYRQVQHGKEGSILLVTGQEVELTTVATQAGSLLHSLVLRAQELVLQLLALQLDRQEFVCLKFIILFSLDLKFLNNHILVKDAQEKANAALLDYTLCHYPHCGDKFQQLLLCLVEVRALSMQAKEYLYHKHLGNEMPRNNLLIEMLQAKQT
Of the large screens only hits and unclear results are named; the others gave an inactive call.

COC(=O)c1sccc1NC(=O)CN1CCN(c2ccc(F)cc2)CC1	none
O=C(Cn1cnc2ccccc21)NCCCN1CCOCC1	none
C=CCn1c(C)cc(C(=O)CSc2nnc(Cc3ccccc3)o2)c1C	none
Cc1ccc(CNc2nc3ccccc3s2)s1	SF-1 inh 61.4
Cc1ccc2[nH]c(-c3cccc(N)c3)cc2c1	none
O=C(Nc1ccc(F)cc1F)c1noc2c1CCC2	none
Cc1ccc(C)c(S(=O)(=O)Nc2ccc(S(=O)(=O)Nc3onc(C)c3C)cc2)c1	none
COc1ccc(C)cc1Cn1c(S(C)(=O)=O)nc2ccccc21	none
O[C@@H]1C2CCCC1[C@]1(O)CCCCC1C2 (some centres undefined)	none
Cc1c(C(=O)Nc2ccccc2)sc2nc(-c3ccccc3)cn12	none
CCOCC(=O)Nc1ccc(S(=O)(=O)NCCc2ccccc2)cc1	none
CCn1c2ccccc2c2cc(NC(=O)CSc3nnnn3-c3ccccc3)ccc21	SF-1 inh 70.3
CCCCCn1c(SCCOCC)nc2c1c(=O)[nH]c(=O)n2C	none
CN(C)CCCOC(=O)c1ccc(Br)cc1	none
Cn1c(=O)c2c(nc(SCCN3CCOCC3)n2Cc2ccc(Cl)cc2)n(C)c1=O	none
CN(CCc1ccccn1)C(=O)CN(C)S(=O)(=O)c1ccc2c(c1)c(=O)n(C)c(=O)n2C	none
C=CCN1C(c2ccc(OCC)cc2)=CS/C1=C(\C#N)c1nnc2n1CCCCC2	none
Cn1c(SCC(=O)Nc2sc3c(c2C#N)CCC3)nnc1C1COc2ccccc2O1 (centres undefined)	none
COc1ccc(N=CC2=C(O)CC(C)(C)CC2=O)cc1	none
COc1ccc(Nc2ncc3c(n2)CC(c2ccc(OC)cc2)CC3=O)cc1 (centres undefined)	none
Nc1cccc(-c2nc3ccc(N)cc3s2)c1	SF-1 inh 61
C/C(=N\O)c1ccc2c3c([nH]c2c1)CCCC3	none
O=C1CCN(Cc2nnnn2CC2CCCO2)c2ccccc2N1 (centres undefined)	none
O=S(=O)(N1CCCCCC1)N1CCN(S(=O)(=O)N2CCOCC2)CC1	none
COc1cccc(Cn2c(-c3nonc3N)nc3ccccc32)c1	none
CN(C)c1nc(N)nc(-c2nc3ccccc3s2)n1	none
CCCn1c(NC(=O)C2CCN(S(=O)(=O)c3cccs3)CC2)nc2ccccc21	none
COc1ccc(C2CC(C(F)(F)F)n3nc(C(=O)NCc4cn(C)nc4C)c(Cl)c3N2)cc1 (centres undefined)	none
CC1(C)NC(=O)N(CC(O)CN2CCCCC2)C1=O (centres undefined)	none
COc1ccc(-c2nnc(SCC(=O)c3cc(C)n(Cc4cccs4)c3C)o2)cc1	none
COc1ccc(C)cc1-n1nnnc1SCc1nc2ccccc2s1	none
CCN1CCN(Cc2nc3c(c(=O)n(C)c(=O)n3C)n2CCCc2ccccc2)CC1	none
c1ccc(N2CCN(c3nc4cc5c(cc4s3)OCCO5)CC2)cc1	none
Cn1c(N2CCN(C(=O)NCc3ccccc3)CC2)nc2ccccc21	none
C/C(Cl)=C\Cn1c(NCCc2ccccc2)nc2c1c(=O)n(C)c(=O)n2C	SF-1 inh 61.7
COc1cc(CSc2nnnn2-c2ccc(C)cc2)cc(OC)c1OC	SF-1 inh 62.0
Cc1c(NC(=O)CCCCCN2C(=O)C3C4C=CC(C4)C3C2=O)c(=O)n(-c2ccccc2)n1C (centres undefined)	none
Cc1cc(C)nc(SCCS(=O)Cc2ccc(Cl)cc2)n1 (centres undefined)	none
CCOC(=O)NCC(C#CCN(CC)CC)N(CC)CC (centres undefined)	none
CCOC(=O)C(C)Oc1cccc2c(=O)n(CC(=O)Nc3ccc4c(c3)OCCO4)ccc12 (centres undefined)	SF-1 inh 82
Cc1ccc(C2=Nc3ccccc3NC(C)(c3ccc(C)o3)C2)o1 (centres undefined)	none
COCCn1c(C)cc(C(=O)CSc2nnc(C)s2)c1C	SF-1 inh 68
Cc1cnc(NC(=O)CSc2nnc(-c3ccccc3)o2)s1	none
N=c1c2c3c(sc2nc2n1CCCCC2)CCCCC3	none
CCCCOc1ccccc1NC(=O)Cn1c(-c2nonc2N)nc2ccccc21	SF-1 inh 67.3
CC(=O)N=C(N)Sc1nc2ccccc2[nH]1	none
Cc1cc(NC(=O)c2ccc3c(c2)OCO3)no1	none
Clc1cc(Cl)c2nc(N3CCOCC3)sc2c1	none
Cc1ccc(S(=O)(=O)N2CCN(C(=O)CN3CCN(C)CC3)C2)cc1	none
C=C(C)Cn1c(C2CC(=O)N(c3ccccc3F)C2)nc2ccccc21 (centres undefined)	none
CCC(=O)c1ccccc1OCCSc1nc(C)cc(=O)[nH]1	none
Cc1ccc2cc3cc(C(=O)N(C)C4CCCCC4)oc3nc2c1	none
O=C(C1COc2ccccc2O1)N1CCc2ccccc21 (centres undefined)	none
CCCSc1nnc(Cn2c(=O)sc3ccccc32)n1-c1ccccc1	none
CC1(C)CC(=O)C2=C(C1)Oc1nc3ccccc3cc1C2C(C#N)C#N (centres undefined)	SF-1 inh 81.4
Cn1c(SC2=CS(=O)(=O)c3ccccc32)nc2ccccc21	SF-1 inh 67.9
CCOC(=O)C(C)Oc1cccc2c(=O)n(CC(=O)NCc3ccc4c(c3)OCO4)ccc12 (centres undefined)	SF-1 inh 83
Cc1ccc(S(=O)(=O)N(CCO)c2cc3c(s2)CCCC3)cc1	none
C/C(N)=C(/C#N)C(=O)CSc1nc2ccc(C)cc2[nH]1	none
CCOC(=O)c1nnn(-c2nonc2N)c1COc1ccccc1	none
CC1(C)CNC(=O)C=C(c2ccccc2)C1	none
COc1ccc(NC(=O)C2CCN(c3nc(C)nc4c3CCC4)CC2)cc1	none
O=C(Nc1nsc(-c2ccccc2)n1)c1cccs1	none
Cc1c(-c2nc(N)nc(Nc3ccccc3)n2)oc2ccccc12	none
CCOc1ccc(OCc2cccc(C(=O)N3CCOCC3)c2)cc1	SF-1 inh 62
CN(C)CCOC(=O)C1(c2ccccc2)CCOCC1	none
CN(C(=O)c1cnc2n(c1=O)CCS2)C1CCCCC1	none
Cc1ccc(-c2nc(-c3ccccc3)no2)c(Cl)c1	SF-1 inh 69.6
CC(C)c1nnc(NC(=O)C2CCN(c3nc4ccccc4s3)CC2)s1	none
CCn1c(SCC(=O)Nc2nc(-c3ccc(C)cc3)cs2)nnc1-c1ccccc1O	none
O=C(c1cccs1)N1CCn2c1nc1ccccc12	none
Cc1ccc(Nc2cc(C)nn2-c2nc(C)cc(=O)[nH]2)cc1	SF-1 inh 96.4
O=S(=O)(NCc1csc(-c2ccccc2)n1)c1ccc(Cl)s1	none
CCSCCNC(=O)c1cncc(Br)c1	none
Cc1ccccc1OC(=O)CCC(=O)OCCCC(F)(F)C(F)(F)F	none
Cc1[nH]c2ccc(-c3nnc(SCC(=O)NCc4ccco4)n3Cc3ccccc3)cc2c1C	none
Cc1cc(C)n(-c2nc3c(c(=O)[nH]c(=O)n3C)n2CC(C)C)n1	none
COc1ccccc1C(=O)NCc1ccc2c(c1)OCO2	none
N#C/C(=C\c1ccc(O)c(O)c1)C(=O)NCCCc1ccccc1	SF-1 inh 69.1
Cc1ccc(-c2cc3c(nn2)-c2ccccc2C3=O)cc1	SF-1 inh 88.1
CCN(CC)S(=O)(=O)c1ccc2oc(C(=O)NCC3COc4ccccc4O3)c(C)c2c1 (centres undefined)	none
Cc1cnc(NC(=O)COc2ccccc2Cl)s1	SF-1 inh 60
O=C(CNS(=O)(=O)c1ccc(Br)s1)Nc1ccc2c(c1)OCCO2	none
COC(=O)CSc1nc(C)cc(Oc2ccccc2)n1	none
COc1ccc(NC(=O)Cn2c(=O)sc3ccccc32)c(OC)c1	none
